From PubChem
IkB signaling – inhibitors of IkB signaling in ABC-DLBCL cells. ABC-DLBCL IkBa-CBG/CBR dual luciferase ratio, 4 h; response scale: scaled: untreated 0%, proteasome inhibitor 100%. Potency, µM (series often up to 57.1 µM), inactives show at the top dose IkBa stabilization activation. 110,000 compounds, 0.04% hits; active means well fitted curve in the direction sought with a large enough effect in the signal ratio, not every such curve was filed as active; inconclusive means small, poorly fitted or top-dose-only effect, or a change in a side signal; the % refers to the signal ratio;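 further: the direction sought is a rising ratio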
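Luminescence ratio of IκBα-fused green versus native red beetle luciferase in OCI-Ly3 cells, 4 h post-doxycycline with compound; red signal alone, scaled from basal (0%) to zero light (-100%), flagged nonspecific or cytotoxic effects.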
p53ts 39C kill – kills p53ts cells at the nonpermissive temperature. H1299-p53A138V viability at 39C, ATP luminescence, 24 h. Potency, µM (highest dose often 46.1 µM), inactives show top-dose activity change, negative = cell killing, hits mostly cytotoxic. 130,000 compounds, 1.5% hits. AID 902; further: on the % scale 0 is the no-effect control and ±100 the full control effect; nearly all actives have a fitted effect of over 55% in size
p53ts 32C tox – p53ts cell cytotoxicity, permissive temperature. H1299-p53A138V at 32C, ATP luminescence viability, 24 h. Potency, µM (series often up to 46.1 µM), for the others: top-dose activity change, negative = cytotoxicity, actives largely listed as cytotoxic. 130,000 compounds, 0.93% hits. AID 924;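 further: 0% = DMSO and -100% = full killing by reference compound; nearly all actives have a fitted effect of over 55% in size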
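Viability by ATPlite luminescence after 24 h compound treatment (up to 46 uM) at the permissive 32C. Cells are H1299 carrying p53 A138V. Scale runs from DMSO basal to 100 uM tamoxifen as full kill; AC50 from Hill fits.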
Peg3 imprint – induces erasure of genomic imprints in mouse ES cells; mouse ES Peg3-LacZ reporter, beta-gal luminescence, 40 h; Potency, µM (titrated, usually from 60.7 µM), without a hit: at the highest dose activity change, positive = activation, usual class: activators; 110,000 compounds, 0.02% hits
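Each well holds 300 Peg3LacZ-Neo (maternal) female ES cells incubated 40 h at 37C, 5% CO2. LacZ is measured by BetaGlo luminescence, with AC50 and maximum efficacy derived from dose-response curves.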
Starred values were filed as active, the others as inactive; [ ] = another dose, or the depositor's remark. In the library only some 1.8% were active in any assay of this set; here they are far more common. Unless noted, the call rests on the fitted dose curve; in most records, active means well fitted curve in the direction sought with a large enough effect; inconclusive means small, poorly fitted or top-dose-only effect, or another doubt; inactive means no such curve, though single readings can be large; an effect the other way counts as inactive or inconclusive. Potency means the concentration at half of the fitted maximal effect.

Screening Cc1ccc(N=c2oc3cc(O)ccc3cc2C(N)=O)cc1 returned IkB signaling inconclusive, p53ts 39C kill 7.9µM*, p53ts 32C tox inconclusive and Peg3 imprint -26%.
`CCC(=O)N1CCN(c2ccc(NC(=O)c3cc4ccccc4o3)cc2Cl)CC1` gave IkB signaling inconclusive, p53ts 39C kill inconclusive, p53ts 32C tox inconclusive and Peg3 imprint -14%.
For COCCn1c(=O)c(-c2cccs2)nc2cnc(Oc3cccc(Cl)c3)nc21 the results were IkB signaling 2%[11.4 µM], p53ts 39C kill 2% and p53ts 32C tox 4%.
CN1CCN(c2ccc3nc(-c4ccc5nc(-c6ccc(O)cc6)[nH]c5c4)[nH]c3c2)CC1 was read as IkB signaling 4%[11.4 µM], p53ts 39C kill 9%[9.22 µM], p53ts 32C tox 5%[9.22 µM] and Peg3 imprint -1%[10.9 µM].
COc1ccc(C(=O)NCC(c2cccnc2)N2CCN(c3ccc(F)cc3)CC2)cc1OC (stereo not drawn) was read as IkB signaling 3%, p53ts 39C kill -8%, p53ts 32C tox -5% and Peg3 imprint -5%.
Screening c1ccc2nc(-c3nc4ccccc4o3)ccc2c1 returned IkB signaling inconclusive, p53ts 39C kill 5µM*, p53ts 32C tox 5µM* and Peg3 imprint -91%.
Screening O=C(CSc1c2c(nc3ccc(Cl)cc13)CCCC2)N1CCN(C(=O)c2ccco2)CC1 returned IkB signaling inconclusive, p53ts 39C kill 6.3µM*, p53ts 32C tox inconclusive and Peg3 imprint -29%.
For Cc1ccccc1CCNC(=O)c1cc2ccccn2n1 the results were IkB signaling inconclusive, p53ts 39C kill 10µM*, p53ts 32C tox inconclusive and Peg3 imprint -16%[10.9 µM].
Screening COc1ccc(N2CCN(C(=O)C(C)n3nc(C)c4sc5ccccc5c4c3=O)CC2)cc1 (stereo not drawn) returned IkB signaling -5%, p53ts 39C kill 10µM*, p53ts 32C tox 10µM* and Peg3 imprint -31%[10.9 µM].
Screening O=c1c2c(nc3c(-c4cccc5ccccc45)c[nH]n13)CCC2 returned IkB signaling inconclusive, p53ts 39C kill -19%, p53ts 32C tox inconclusive and Peg3 imprint inconclusive.
For COc1cccc(/C=C/C2=CC3(C)CC2(C)C(c2cccc(OC)c2)CC3=O)c1 (stereo not drawn) the results were p53ts 39C kill -1%[9.22 µM] and p53ts 32C tox -1%[9.22 µM].
For CN=c1scc(C)n1/N=C/c1ccc2c(c1)OCO2 the results were IkB signaling inconclusive, p53ts 39C kill 5µM*, p53ts 32C tox 5µM* and Peg3 imprint -85%.
`Cn1c(SCc2nc3ccccc3c(=O)[nH]2)nnc1-c1ccco1` gave IkB signaling 0%, p53ts 39C kill 9%, p53ts 32C tox -2% and Peg3 imprint -15%.
`O=Nc1c(-c2c(O)[nH]c3ccccc23)[nH]c2ccccc12` gave IkB signaling inconclusive, p53ts 39C kill 25µM*, p53ts 32C tox 25µM* and Peg3 imprint -24%.
For Cc1nc2sc(C(c3cccs3)N3CCOCC3)c(O)n2n1 (stereo not drawn) the results were IkB signaling inconclusive, p53ts 39C kill inconclusive, p53ts 32C tox 13µM* and Peg3 imprint -71%.
CCCCN(CC)C(=O)Nc1ccc2c(c1)N(C)C(=O)c1ccccc1S2 was read as IkB signaling inconclusive, p53ts 39C kill 25µM*, p53ts 32C tox 0% and Peg3 imprint -11%[10.9 µM].
CCCn1c(/C=C/c2ccccc2)nc2ccccc21 was read as IkB signaling -1%, p53ts 39C kill 10µM*, p53ts 32C tox 13µM* and Peg3 imprint -28%[10.9 µM].
For CCCc1ccc(-c2ccc(F)c(N)c2)nc1 the results were IkB signaling inconclusive, p53ts 39C kill 7.9µM*, p53ts 32C tox 4µM* and Peg3 imprint -92%.
Screening COc1ccc(CC(=O)c2ccccc2C(=O)O)cc1 returned IkB signaling -1%, p53ts 39C kill 10µM*, p53ts 32C tox inconclusive and Peg3 imprint -10%.
Screening O=C(NCCc1csc2nc(-c3ccccc3F)nn12)c1ccco1 returned IkB signaling inconclusive, p53ts 39C kill -8%, p53ts 32C tox -3% and Peg3 imprint -10%[10.9 µM].
`CN1C[C@@H](C(=O)N[C@]2(C)O[C@]3(O)[C@H]4CCCN4C(=O)[C@H](Cc4ccccc4)N3C2=O)C[C@H]2c3cccc4[nH]cc(c34)C[C@@H]21` gave IkB signaling -7%, p53ts 39C kill 6% and p53ts 32C tox 10%.
`COc1cccc(CNC(=O)c2ccc3c(c2)nc2n3CCCCC2)c1OC` gave IkB signaling 2%, p53ts 39C kill -32%, p53ts 32C tox inconclusive and Peg3 imprint -6%[10.9 µM].
